Test results reported in PubChem BioAssay AID540356 (Broad Institute, 2011).
The campaign covered roughly 2,500 compounds. About 360 (14%) were called active.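 How the source made its calls: active means signal-lowering compounds whose fitted half-maximal concentration AC50 is no higher than ten times their top tested concentration; inconclusive means flat curve with 30 to 70% inhibition, or poor fit; inactive means flat within 30%, signal increase, or AC50 above limit.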 The list is a sample of the results.

Test: non-specific inhibitors of H2O2 luminol chemiluminescence – biochemical, luminescence, no ALR or DTT, cherry-pick, artefact control for ALR inhibitor project, dose response (AID 540356);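 on activity change, negative = inhibition: 0% = median of neutral control wells and -100% = median of quercitin 100 µM wells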
Settings: HRP/H2O2 luminol luminescence counterscreen; series mostly up to 10 µM; activity change, negative = inhibition: at the top concentration

Row | Structure (SMILES) | activity change, negative = inhibition | AC50
1 | CC1(CCC(=O)N2CCCC(Nc3ccc(F)cc3)C2)CC1 (stereo unspecified) | -2.92% (inactive) | 
2 | COc1ccc(Nc2cccc(Cl)c2)c(C(=O)O)c1 | -13.4% (inactive) | 
3 | Cc1ccc(NC(=O)CN(c2ccc3c(c2)OCO3)S(=O)(=O)c2c(C)n[nH]c2C)cc1 | -1.61% (inactive) | 
4 | CNc1nnc(-c2cccc(N(C)C)c2)s1 |  | 1.05 µM (active)
5 | Nc1ccc(-c2nc3cc(N)ccc3s2)cc1 | 7.41% (inactive) | 
6 | COc1cc2c(ccc3cc(OC)c(OC)c(O)c32)cc1O | -17% (inactive) | 
7 | Cc1cc(N)n2ncc(-c3ccccc3)c2n1 | -0.253% (inactive) | 
8 | Oc1cc(O)cc(/C=C/c2ccc(O)c(O)c2)c1 |  | 5.21 µM (active)
9 | N#CC1=C(N)Oc2n[nH]c(-c3cccs3)c2C1c1ccco1 (stereo unspecified) | -15% (inactive) | 
10 | CCn1c(-c2ccc(N)cc2)nc2ccccc21 | 5.07% (inactive) | 
11 | Cn1c(CNS(=O)(=O)c2ccc(Br)cc2)n[nH]c1=S | -0.165% (inactive) | 
12 | Nc1ccc(-c2nc3ccc([N+](=O)[O-])cc3[nH]2)cc1 | -2.03% (inactive) | 
13 | Cc1c(NS(=O)(=O)c2ccccc2)cc(Cl)c(O)c1C | -9.8% (inactive) | 
14 | COc1ccc(-c2cn[nH]c2-c2ccc(OC)cc2O)cc1 | -0.281% (inactive) | 
15 | Cc1ccc(-c2cnc(SCCNC(=O)c3ccco3)[nH]2)cc1 | -8.49% (inactive) | 
16 | Cc1ccc(O)c(NC(=O)CCCC(=O)O)c1 | 0.036% (inactive) | 
17 | Cc1ccc(CN2CCN(/N=C/c3ccc(O)c(O)c3)CC2)cc1 | -16.5% (inactive) | 
18 | Cc1nc(SCc2ccc(Cl)c(Cl)c2)ncc1C(=O)O | -2.92% (inactive) | 
19 | CC(C)(C)c1ccc(-c2nc3cc(N)ccc3o2)cc1 | -0.704% (inactive) | 
20 | COc1ccc(/C=N\NC(=O)CCN2CCN(c3ccccc3)CC2)cc1OC | 0.672% (inactive) | 
21 | COc1ccc(-c2n[nH]c(=S)n2-c2ccc(C)cc2)cc1OC | -2.1% (inactive) | 
22 | CC(=O)N1CCN=C1SCc1cccc(F)c1 | 0.475% (inactive) | 
23 | CCN(CC)c1ccc(NC(=O)c2ccc(Br)o2)c(C)c1 | -5.68% (inactive) | 
24 | O=C(Nc1ccccc1N1CCCC1)c1cccnc1 | -10.3% (inactive) | 
25 | COc1ccc(C)cc1NC(=O)c1cc2c(CO)cnc(C)c2oc1=N | 1.17% (inactive) | 

Row | Structure (SMILES) | activity change, negative = inhibition | AC50
26 | S=c1[nH]nc(-c2ccncc2)n1Cc1ccco1 | -1% (inactive) | 
27 | CCN(CC)c1ccc(CNc2ccc3c(c2)ncn3CC)cc1 | -4.04% (inactive) | 
28 | Cc1occc1C(=O)N1CCCC(Nc2ccc(C(C)C)cc2)C1 (stereo unspecified) | -3.64% (inactive) | 
29 | COc1ccccc1NS(=O)(=O)c1cc([N+](=O)[O-])ccc1N/N=C/c1c[nH]c2ccccc12 | 3.54% (inactive) | 
30 | COc1cc(/C=N/NC(=O)CNC(=O)c2ccncc2)ccc1O | -3.2% (inactive) | 
31 | Cc1cc(C(=O)N2CCCC(Nc3ccc(C(C)C)cc3)C2)nn1C (stereo unspecified) | -3.19% (inactive) | 
32 | S=c1[nH]cc(-c2ccccc2)[nH]1 | -10.6% (inactive) | 
33 | O=C(O)Cn1cc(C(=S)N2CCCCC2)c2ccccc21 | -14.5% (inactive) | 
34 | CC12CCC(C(=O)N/N=C/c3ccc(O)cc3)(OC1=O)C2(C)C (stereo unspecified) |  | 8.23 µM (active)
35 | COc1cc(/C=N/N2CCCCC2)cc([N+](=O)[O-])c1O | -15.9% (inactive) | 
36 | CC(=O)NC(c1cc(Cl)c2ccccc2c1O)C(C)C (stereo unspecified) | -4.5% (inactive) | 
37 | O=c1[nH]c(/C=C\c2ccccc2F)nc(O)c1[N+](=O)[O-] | 14.8% (inactive) | 
38 | CCN(CC)c1ccc(NC(=O)CN2CCN(c3nc(C)cc(C)n3)CC2)cc1 | -15.6% (inactive) | 
39 | Cc1nc(-c2cccc(N)c2)cs1 | 0.082% (inactive) | 
40 | Cc1c(/C=N\NC(=O)c2ccc(F)cc2)cnn1C | -0.44% (inactive) | 
41 | COc1ccc(N=C2C(=O)Nc3ccccc32)cc1 | -1.56% (inactive) | 
42 | COc1ccc(OC)c(N(CC(N)=O)S(=O)(=O)c2ccc(OC)c(OC)c2)c1 | -1.8% (inactive) | 
43 | O=C(Cn1cc(C(F)(F)F)ccc1=O)N/N=C/c1ccc(O)cc1 | -3.05% (inactive) | 
44 | Cn1cccc1CC(=O)N/N=C/c1ccc([N+](=O)[O-])cc1 | -1.17% (inactive) | 
45 | CCN(CCNC(=O)C1CCN(S(=O)(=O)c2cccc3nsnc23)CC1)c1ccccc1 | -0.842% (inactive) | 
46 | CCN(CC)CCCN(C(=O)c1cccc(C)c1)c1nc(-c2ccc(OC)cc2)cs1 | -3.71% (inactive) | 
47 | Cc1ccc(C(=O)Nc2cccc([N+](=O)[O-])c2)cc1S(=O)(=O)Nc1ccc(C(=O)O)cc1 | -1.41% (inactive) | 
48 | COc1cc(/C=N\NC(=O)c2ccc(-c3ccccc3)cc2)cc(OC)c1O | -2.4% (inactive) | 
49 | Cc1csc(/C(=N/OC(=O)c2ccco2)C(N)=O)n1 | -4.37% (inactive) | 
50 | C/C(=N\NC(=O)c1csc2ccccc12)c1ccc(O)cc1 | -13.2% (inactive) | 

Row | Structure (SMILES) | activity change, negative = inhibition | AC50
51 | CC(c1ccc(F)cc1)n1c(-c2cccs2)n[nH]c1=S (stereo unspecified) | -0.882% (inactive) | 
52 | Nc1cccc(CCc2ccncc2)c1 | -1% (inactive) | 
53 | Cc1ccc(Nc2nc(-c3ccc(O)cc3O)cs2)nc1 | -1.74% (inactive) | 
54 | Nc1nc(-c2c[nH]c3ccccc23)cs1 | -0.944% (inactive) | 
55 | CC(C)(C)c1ccc(Oc2ccc(NC(=O)CCCC(=O)O)cn2)cc1 | -11.2% (inactive) | 
56 | CCS(=O)(=O)N1Cc2ccccc2CC1C(=O)N1CCN(c2ccccc2)CC1 (stereo unspecified) | 1.97% (inactive) | 
57 | Cc1[nH]c2ccccc2c1N=Nc1cccc(C(=O)O)c1 | -10.3% (inactive) | 
58 | C/C(=N\NC(=O)c1ccc(N/N=C(\C)c2ccncc2)cc1)c1ccncc1 |  | 7.62 µM (active)
59 | CCCCC(NC(=O)Cc1c(C)c2cc3c(C)c(C)oc3c(C)c2oc1=O)C(=O)O (stereo unspecified) | -14.1% (inactive) | 
60 | CC(C)=NNc1nc(-c2ccc(N3C(=O)CCC3=O)cc2)cs1 |  | 6.32 µM (active)
61 | Cc1ccsc1C=Nc1ccc(O)cc1 | -11.6% (inactive) | 
62 | CCN(CCCNC(=O)CNC(=O)Cn1cnc2ccccc2c1=O)c1ccccc1 | -0.598% (inactive) | 
63 | Cc1ccc(C2SCC(=O)N2c2ccccc2)cc1 (stereo unspecified) | -0.588% (inactive) | 
64 | Cc1ccc(S(=O)(=O)NN2C(=O)/C(=C/c3cccnc3)SC2=S)cc1 | 0.314% (inactive) | 
65 | CC(=O)NC(C)C(c1cccs1)N1CCN(c2ccccc2)CC1 (stereo unspecified) | -0.36% (inactive) | 
66 | Cc1cc(C)cc(N2C(=O)CSC2c2ccccn2)c1 (stereo unspecified) | -4.34% (inactive) | 
67 | CC(C)c1ccc(NC(=O)Cc2c(C(=O)O)n(C)c3ccccc23)cc1 | -6.86% (inactive) | 
68 | CN(CC(=O)N1CCN(c2ccccc2)CC1)S(=O)(=O)c1cnc[nH]1 | -1% (inactive) | 
69 | Cc1ccc(Nc2c(-c3ccccc3O)nc3cnccn23)cc1 | 0.898% (inactive) | 
70 | COc1cccc(/C=N/n2c(-c3cc(C)[nH]n3)n[nH]c2=S)c1OC | -11.2% (inactive) | 
71 | O=C(O)C(c1ccccc1)N1C(=O)/C(=C\c2ccc(O)c(O)c2)SC1=S (stereo unspecified) |  | 5 µM (active)
72 | Cc1occc1C(=O)NCCCCc1ccccc1 | -2.42% (inactive) | 
73 | NNC(=O)c1ccc(O)cc1O | -15.9% (inactive) | 
74 | CNc1nnc(CSc2nc3ccccc3s2)s1 | -0.989% (inactive) | 
75 | ClCc1csc(-c2ccc(Cl)cc2)n1 | -0.804% (inactive) | 

Row | Structure (SMILES) | activity change, negative = inhibition | AC50
76 | Oc1ccc(/C=N/N=C/c2ccc(O)c(O)c2)cc1O |  | 2.39 µM (active)
77 | O=C(CN1CCN(c2ccc(O)cc2)CC1)Nc1ccc(S(=O)(=O)N2CCCC2)cc1 | -5.81% (inactive) | 
78 | Cc1ccn2c(NC(C)(C)C)c(-c3cccs3)nc2c1 | -6.03% (inactive) | 
79 | COc1ccc(Br)cc1C(=O)Nc1ccc(O)cc1 | -12.1% (inactive) | 
80 | O=C(Nc1nc(-c2ccccc2)ns1)c1cccs1 | 0.554% (inactive) | 
81 | O=C(CC(=O)N/N=C/c1ccc(O)cc1)N/N=C/c1ccc(O)cc1 |  | 2.72 µM (active)
82 | COc1cc(/C(C)=N/NC(=O)Cc2c(C)[nH][nH]c2=O)ccc1O |  | 5.67 µM (active)
83 | Cc1ccc(N2CCN(C(=O)CNS(=O)(=O)c3ccc(Br)s3)CC2C)cc1 (stereo unspecified) | -2.85% (inactive) | 
84 | Oc1ccc(/C(Cc2ccccn2)=N\Nc2ccccc2)c(O)c1 | -13% (inactive) | 
85 | Cc1ccc(S(=O)(=O)Nc2ccc(N(C)C)cc2)cc1 | 0.687% (inactive) | 
86 | Cc1cc(Oc2ncccc2[N+](=O)[O-])c2cc(Cl)ccc2n1 | 0.22% (inactive) | 
87 | Clc1nnc(N2CCCCC2)c2ccccc12 | -0.603% (inactive) | 
88 | CN=c1scc(-c2ccccc2F)n1/N=C(\C)c1cccnc1 | 3.25% (inactive) | 
89 | O=C(Cc1ccc(Cl)cc1)N1CCN(c2ccccc2)CC1 | -0.387% (inactive) | 
90 | S=c1nc(-c2cc(Cl)cc(Cl)c2)[nH][nH]1 | -2.06% (inactive) | 
91 | COc1cccc(NC(=O)CN2CCN(c3ccc(F)cc3)CC2)c1 | 0.116% (inactive) | 
92 | Cc1ccc(-c2nc(Nc3cccc(C)c3)sc2CC(=O)O)cc1 | -2.49% (inactive) | 
93 | CCN(CCCNS(=O)(=O)c1ccc2c(c1)CCN2C(C)=O)c1cccc(C)c1 | -1.53% (inactive) | 
94 | Cc1nc2ccc(-c3nc4ccc(N)cc4[nH]3)cc2[nH]1 |  | 4.68 µM (active)
95 | O=c1ccsn1Cc1ccccc1 | -0.761% (inactive) | 
96 | CC(=O)Nc1ccc(N2C(=O)CSC2c2ccccc2[N+](=O)[O-])cc1 (stereo unspecified) | -1.06% (inactive) | 
97 | CN(C)c1ccc(/C=N/Nc2ccc(-n3ccnc3)nn2)cc1 | -5.8% (inactive) | 
98 | Cc1ccc(S(=O)(=O)Nc2c(C(=O)O)[nH]c3ccccc23)c(C)c1 | -9.26% (inactive) | 
99 | COc1cc(C(=O)n2nc(C)cc2C)ccc1O | -6.95% (inactive) | 
100 | C/C(=N\Nc1nc2ccccc2[nH]1)c1cccs1 | -8.06% (inactive) | 

Row | Structure (SMILES) | activity change, negative = inhibition | AC50
101 | Clc1ccc(-n2nnc(-c3nccs3)n2)cc1Cl | -1.28% (inactive) | 
102 | O=c1cc(-c2ccccc2)[nH]c2[nH]n(-c3ccccc3)c(=O)c12 | -14.8% (inactive) | 
103 | Oc1ccc(-c2nc(-c3ccc(O)c(O)c3)cs2)cc1 |  | 6.17 µM (active)
104 | COc1ccc(NCC(=O)N/N=C/C2CCCCC2)cc1 | -4.24% (inactive) | 
105 | O=C(Nc1ccc(N2CCCCC2)cc1)c1cccnc1 | 0.535% (inactive) | 
106 | CC(C)=NNc1nc(-c2ccccc2)cs1 | 16.3% (inactive) | 
107 | CC1(C)Nc2ccccc2N(CC(=O)N2CCCCC2)C1=O | -0.3% (inactive) | 
108 | Cc1nc(SCc2cccnc2)[nH]c(=O)c1C | 1.87% (inactive) | 
109 | COc1ccccc1-c1cc(-c2ccc(O)cc2)nc(N)c1C#N | -2.09% (inactive) | 
110 | Cc1ccc2nc(-c3cccc(N)c3)[nH]c2c1 | -2.99% (inactive) | 
111 | S=c1nc(-c2cccc(Cl)c2)[nH][nH]1 | -9.58% (inactive) | 
112 | COC(=O)Cc1ccc(O)c(N)c1 | -2.6% (inactive) | 
113 | O=C(NCCc1ccc(O)cc1)c1ccc(Cl)cc1 | -4.94% (inactive) | 
114 | COc1ccc(-c2cn[nH]c2N)c(OC)c1 |  | 7 µM (active)
115 | O=[N+]([O-])c1ccc(CSC2=NCCN2)cc1 | -0.782% (inactive) | 
116 | O=C(Nc1ccccc1N1CCCC1)c1ccccc1F | -1.54% (inactive) | 
117 | COc1ccc2[nH]c(=S)[nH]c2c1 | -5.52% (inactive) | 
118 | O=C(O)CCc1ccc(-c2cccs2)n1NC(=O)c1cccs1 | -2.5% (inactive) | 
119 | COc1ccc(/C=N/NC(=O)CCn2nc(C)cc2C)cc1O | -8.19% (inactive) | 
120 | S=c1[nH]nc(-c2cccc3ccccc23)n1-c1cccnc1 | -7.05% (inactive) | 
121 | Cc1ccc(N2C(=O)CC(NNC(=O)c3cccc(S(=O)(=O)N4CCCC4)c3)C2=O)cc1 (stereo unspecified) | 0.793% (inactive) | 
